Shown are actives, neighbours in structure and some others; about 4% of the full set was active somewhere.
UGM FP inh = M. tuberculosis UGM enzyme inhibitors, primary screen, biochemical, fluorescence polarization, single point; inhibition, % at 10 µM; UDP-galactopyranose mutase (Mycobacterium tuberculosis (strain ATCC 25618 / H37Rv)), …; purified UGM, fluorescence polarization probe displacement; actives 0.06% (n = 320,000); in the data active = inhibition above about 10%, passing the limit was not always enough; inconclusive = no clear call, values can overlap the other calls
Rv3671c protease = Rv3671c serine protease inhibitors, primary screen, biochemical, fluorescence polarization, M. tuberculosis H37Rv | P9WHR9 | inhibition, % at 5.96 µM | actives 0.048% (n = 320,000) | AID 2606, 2010; in the data active = inhibition above about 38%;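 also: extracellular domain of Rv3671c used as enzyme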
Mtb betalactam = beta-lactam sensitization of Mtb H37Rv, H37Rv; M. tuberculosis H37Rv growth with meropenem, percent inhibition; actives 0.27% (n = 330,000); AID 434955, 2010; inhibition, % at 25 µM; call rule not given here;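 also: growth measured after seven days incubation then overnight dye step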
GDH-TPI inh = GDH-TPI coupling enzyme inhibitors, primary screen, artefact control for M. tuberculosis FBA inhibitor project, biochemical, absorbance, full deck; GDH-TPI coupled enzyme counterscreen, NADH absorbance; inhibition, % at 4.8 µM; AID 588335, 2011; actives 1.2% (n = 360,000); in the data active = inhibition above about 30%
Mtb FBA inh = Mtb FBA enzyme inhibitors, primary screen, biochemical, fluorescence, strain H37Rv; purified M. tuberculosis FBA, fluorescence read-out; AID 588726, 2011; Fructose-bisphosphate aldolase (Mycobacterium tuberculosis (strain ATCC 25618 / H37Rv)), …; actives 2.3% (n = 360,000); inhibition, % at 1 µM; in the data active = inhibition above about 27%
Target sequence (P9WQA3 whole entry, looked up): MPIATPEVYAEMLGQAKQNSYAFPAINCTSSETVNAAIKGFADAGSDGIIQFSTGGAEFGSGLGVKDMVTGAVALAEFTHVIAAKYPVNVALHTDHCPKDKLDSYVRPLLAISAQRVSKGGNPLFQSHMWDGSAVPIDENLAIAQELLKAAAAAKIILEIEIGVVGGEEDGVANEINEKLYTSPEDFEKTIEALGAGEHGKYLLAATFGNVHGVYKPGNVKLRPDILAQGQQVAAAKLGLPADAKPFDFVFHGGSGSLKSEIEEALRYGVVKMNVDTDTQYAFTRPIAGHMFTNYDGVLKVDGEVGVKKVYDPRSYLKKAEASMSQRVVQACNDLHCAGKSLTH
RecA intein inh = Mtb RecA intein splicing inhibitors, primary screen, biochemical, fluorescence, HTS; Protein RecA (Mycobacterium tuberculosis (strain ATCC 25618 / H37Rv)), P9WHJ3; cell-free RecA intein splicing; inhibition, % (no concentration beside the values); actives 0.75% (n = 290,000); AID 2221, 2009; in the data active = inhibition above about 30%; inconclusive = no clear call, values can overlap the other calls
Hits are given with their value; n = inactive; u = inconclusive; x = not tested or not shown; + = active, no number.

SMILES	UGM FP inh	Rv3671c protease	Mtb betalactam	GDH-TPI inh	Mtb FBA inh	RecA intein inh
O=C1/C(=C/c2ccccc2F)SC(=S)N1CC(=O)N1CCCCC1c1cccnc1 (stereo not given)	n	n	n	n	n	32.4
COc1cc(/C=N/NC(=O)Cn2cnc3c2c(=O)n(C)c(=O)n3C)cc(OC)c1OC	n	n	n	n	n	n
CC(C)C1C(C#N)=C(N)Oc2n[nH]c(-c3ccc4ccccc4c3)c21 (stereo not given)	n	n	n	n	n	n
COc1ccccc1C(CC(=O)O)NS(=O)(=O)c1ccc2c(c1)N(C(C)=O)CC(C)O2 (stereo not given)	n	n	n	n	n	n
CSc1nc(N)nc2c1ncn2CC(=O)N[C@H](C)c1cccc2ccccc12	n	n	n	n	n	x
O=C(NC(Cc1ccccc1)C(=O)N1CCN(c2ccc(F)cc2)CC1)c1ccccc1 (stereo not given)	x	x	x	n	n	x
CCSc1ccc([C@@H]2[C@@H]3C(=O)N(CC)C(=O)[C@@H]3[C@]3(C(=O)OC)CCCN23)cc1	n	n	n	n	n	n
CC(Oc1ccc2c(c1)oc(=O)c1ccccc12)C(=O)NCCN1CCOCC1 (stereo not given)	n	n	n	n	60.0	n
COc1ccc(Cl)cc1C=CC=Nc1ccccc1O	x	x	x	n	n	x
O=C(Nc1ccc(Cl)cc1)NC1CCCCNC1=O (stereo not given)	n	n	n	n	n	n
COc1ccc(-n2nnc3c(SC(C(C)=O)C(=O)N(C)C)ncnc32)cc1 (stereo not given)	n	n	n	32	n	n
CCC(CC)C1C(C#N)=C(N)Oc2n[nH]c(-c3ccccc3)c21 (stereo not given)	n	n	n	n	n	n
COc1c(O)ccc(/C=N/NC(=O)c2ccc3c(c2)OCCO3)c1[N+](=O)[O-]	n	n	n	62	n	n
C[C@H]1CN([C@@H](C)CO)C(=O)c2cc(Br)cnc2O[C@H]1CN(C)S(=O)(=O)c1ccccc1F	x	x	x	n	n	x
CC[C@]12C(=O)N(C)C[C@H]([C@@H]3C(=O)N(C)C(=O)[C@@H]31)N2C(=O)c1ccc(Cl)cc1	x	x	x	n	n	x
Cc1nc(-c2ccc(NC(=O)/C=C\C(=O)O)cc2)cs1	n	n	n	n	n	n
O=S(=O)(c1ccccc1)c1nc(-c2cccs2)oc1NCC1CCCO1 (stereo not given)	n	n	n	n	n	n
Cc1ccc(S(=O)(=O)NN2C(=O)c3ccccc3NC2c2ccccc2F)cc1 (stereo not given)	n	n	n	n	n	n
COc1cc2ccc(=O)oc2cc1O	n	n	n	n	+	x
COc1ccc(/C(O)=C(\C#N)c2nc3ccccc3n2C)cc1OC	n	n	n	51	n	n
CSc1ncccc1C(=O)Nc1cc(Cl)ccc1N1CCOCC1	n	n	n	n	n	x
COc1cc(/C=N/NC(=O)c2ccc(NS(=O)(=O)c3cccs3)cc2)cc(OC)c1O	n	n	n	39	n	x
NC(=O)c1ccc(/C=N/O)[n+](Cc2ccccc2)c1	n	n	n	35	n	n
Cc1nc2ccccc2c(=O)n1-c1ccc(C(=O)O)cc1	n	n	n	n	n	n
C=CC(C)(C)c1[nH]cnc1/C=C1\NC(=O)C(C(C)C)NC1=O (stereo not given)	n	n	n	32.4	n	n
SMILES	UGM FP inh	Rv3671c protease	Mtb betalactam	GDH-TPI inh	Mtb FBA inh	RecA intein inh
COc1ccc(C(=O)CC(=O)c2ccccc2O)cc1	n	n	n	n	171	x
CCC(=O)Nc1ccc2oc(-c3cccnc3)nc2c1	n	n	n	n	172	n
COc1ccc(-c2c(NC(=O)c3ccco3)oc3ccccc3c2=O)cc1	n	n	n	40	n	n
COc1ccc(-c2cc(=Nc3c(C)n(C)n(-c4ccccc4)c3=O)c3ccccc3o2)cc1	n	n	n	n	+	n
CC(=O)Nc1ccc(S(=O)(=O)N[C@@H](C)C(=O)OCC(=O)NC2CCCC2)cc1	n	n	n	n	n	x
CCC(CC)C(=O)c1c[nH]c(C(=O)NCc2ccc(F)cc2)c1	n	n	n	n	n	n
Cc1cc(S(=O)(=O)Nc2ccc(C(=O)NCCCN3CCCC3=O)cc2)ccc1F	n	n	n	n	n	n
COc1cc(CO)cc(Br)c1OCC(=O)Nc1cccc2ccccc12	n	n	n	n	n	n
O=S(=O)(c1ccccc1)N1CCN(C(c2ccccc2)c2ccc(OC(F)(F)F)cc2)CC1 (stereo not given)	n	n	n	n	n	n
C[C@H](CO)N1C[C@H](C)[C@@H](CN(C)S(=O)(=O)c2ccc(-n3cccn3)cc2)OCc2cn(nn2)CCCC1=O	x	x	x	n	n	x
Cc1cc2c(c(=O)n1C1CC1)C(c1cccc(Cl)c1)C(C#N)=C(N)O2 (stereo not given)	n	n	n	n	n	n
Cc1cccc(/C=C(\C(=O)C(=O)O)c2ccc3ccccc3n2)c1	n	n	n	n	n	n
CC(/C=N/NC(=O)c1n[nH]c2c1CCC2)=C\c1ccccc1	n	n	n	31	n	n
COC(=O)N/N=C/c1ccc(-c2cccc(Cl)c2)o1	n	n	n	30.8	n	n
Cc1cc(=O)oc(C)c1C(=O)NCCC(C)C	n	n	n	31.8	n	n
Cc1cccc(C2=NN(c3ccc(Br)cc3)[C@@H](C(=O)N3CCOC3=O)[C@@H]2c2ccc(F)cc2)c1	n	n	n	n	42	n
COc1ccccc1[C@H]1C(c2ccccc2)=NN(c2ccccc2)[C@@H]1CO	x	x	x	n	79.2	x
CCCCOCCCN1CC(=O)N2[C@@H](Cc3c([nH]c4ccccc34)C2(C)C)C1=O	n	n	n	n	n	n
CC1CN(CC(=O)NCc2ccc(Cl)cc2)CC(C)O1 (stereo not given)	n	n	n	n	n	n
O=C(C=Cc1ccc2c(c1)OCO2)OCC=Cc1ccc2c(c1)OCO2	x	x	x	n	n	x
CC(C)N1CC=C2C(C#N)=C(N)C(C#N)(C#N)C(c3ccccc3)C2C1 (stereo not given)	n	n	n	n	+	n
COc1ccc(COC(=O)N/N=C(\C)CC(=O)Nc2ccc(Cl)cn2)cc1	n	n	n	n	n	45
CC1(C(=O)Nc2ccc3ccccc3c2)CCC(=O)N1CCOc1ccccc1 (stereo not given)	x	x	x	x	n	x
Cc1cc2nc3ccc(=[N+](C)C)cc-3sc2cc1N	x	x	x	n	n	31.3
COc1cccc2c1C(=O)c1c(O)c3c(c(O)c1C2=O)C[C@@](O)(C(=O)CO)C[C@@H]3O[C@H]1C[C@H](N)[C@@H](O)[C@H](C)O1	38	n	n	n	n	n
SMILES	UGM FP inh	Rv3671c protease	Mtb betalactam	GDH-TPI inh	Mtb FBA inh	RecA intein inh
Nc1ccccc1N=Cc1ccc(-c2cccc(Cl)c2)o1	n	n	n	n	145.8	n
OCc1ccccc1-c1cnc2sc(NCc3ccc(F)cc3)nn12	x	x	x	n	n	x
CC(C)CC(=O)Nc1ccc2oc(-c3cccnc3)nc2c1	n	n	n	n	129	n
Cc1c(C(=O)O)cccc1-n1c(C)cc(/C=N/NC(=O)c2cc3ccccc3o2)c1C	n	n	n	39	n	n
CN(C)c1ccc(/C=N/NC(=S)NCc2ccccc2)cc1	n	n	n	32	n	n
Cc1ccc(NC(=O)Cn2nc(C(=O)O)c3ccccc3c2=O)cc1S(=O)(=O)N1CCOCC1	n	n	n	n	n	x
COCCCNC(=O)/C(C#N)=C/c1c(N2CCN(c3ccccc3)CC2)nc2c(C)cccn2c1=O	n	n	n	n	n	n
COc1ccc(-c2cc3nc4n(c(=O)c3s2)CCC4)cc1	n	n	n	n	+	n

Screening data (PubChem)
